Test results: the supplement of paper PMC3334620
Whole data set: some 33,000 sequences, median “E-score (-0.5 to 0.5)” near -0.053, cut for the highest 2% near 0.37. The sample holds the highest values, similar sequences and a random draw of the others, so the mix is not that of the screen.

Biological target: Hap1 (UniProt P0CE41)
Assay: PBM E-score (8-mer binding enrichment) (E-score (-0.5 to 0.5)); higher = stronger / more preferred TF binding
Conditions: protein concentration: 200 nM; construct: GST-DNA-binding domain
Experimental: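 Universal 'all 10-mer' protein binding microarrays (Agilent AMADID 015681) probed with GST-tagged S. cerevisiae TFs (full-length or DBD) made by in vitro transcription/translation (PURExpress), about 100-200 nM. Bound TF was detected with fluorescent anti-GST. Each ungapped 8-mer (which stands for itself and its reverse complement) is scored by the PBM enrichment score (E-score), a modified Wilcoxon-Mann-Whitney statistic from -0.5 to +0.5, computed with the Universal PBM Analysis Suite. Scale: above 0.35 generally sequence-specific binding.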

Sequence of UniProt P0CE41 (P0CE41 whole entry): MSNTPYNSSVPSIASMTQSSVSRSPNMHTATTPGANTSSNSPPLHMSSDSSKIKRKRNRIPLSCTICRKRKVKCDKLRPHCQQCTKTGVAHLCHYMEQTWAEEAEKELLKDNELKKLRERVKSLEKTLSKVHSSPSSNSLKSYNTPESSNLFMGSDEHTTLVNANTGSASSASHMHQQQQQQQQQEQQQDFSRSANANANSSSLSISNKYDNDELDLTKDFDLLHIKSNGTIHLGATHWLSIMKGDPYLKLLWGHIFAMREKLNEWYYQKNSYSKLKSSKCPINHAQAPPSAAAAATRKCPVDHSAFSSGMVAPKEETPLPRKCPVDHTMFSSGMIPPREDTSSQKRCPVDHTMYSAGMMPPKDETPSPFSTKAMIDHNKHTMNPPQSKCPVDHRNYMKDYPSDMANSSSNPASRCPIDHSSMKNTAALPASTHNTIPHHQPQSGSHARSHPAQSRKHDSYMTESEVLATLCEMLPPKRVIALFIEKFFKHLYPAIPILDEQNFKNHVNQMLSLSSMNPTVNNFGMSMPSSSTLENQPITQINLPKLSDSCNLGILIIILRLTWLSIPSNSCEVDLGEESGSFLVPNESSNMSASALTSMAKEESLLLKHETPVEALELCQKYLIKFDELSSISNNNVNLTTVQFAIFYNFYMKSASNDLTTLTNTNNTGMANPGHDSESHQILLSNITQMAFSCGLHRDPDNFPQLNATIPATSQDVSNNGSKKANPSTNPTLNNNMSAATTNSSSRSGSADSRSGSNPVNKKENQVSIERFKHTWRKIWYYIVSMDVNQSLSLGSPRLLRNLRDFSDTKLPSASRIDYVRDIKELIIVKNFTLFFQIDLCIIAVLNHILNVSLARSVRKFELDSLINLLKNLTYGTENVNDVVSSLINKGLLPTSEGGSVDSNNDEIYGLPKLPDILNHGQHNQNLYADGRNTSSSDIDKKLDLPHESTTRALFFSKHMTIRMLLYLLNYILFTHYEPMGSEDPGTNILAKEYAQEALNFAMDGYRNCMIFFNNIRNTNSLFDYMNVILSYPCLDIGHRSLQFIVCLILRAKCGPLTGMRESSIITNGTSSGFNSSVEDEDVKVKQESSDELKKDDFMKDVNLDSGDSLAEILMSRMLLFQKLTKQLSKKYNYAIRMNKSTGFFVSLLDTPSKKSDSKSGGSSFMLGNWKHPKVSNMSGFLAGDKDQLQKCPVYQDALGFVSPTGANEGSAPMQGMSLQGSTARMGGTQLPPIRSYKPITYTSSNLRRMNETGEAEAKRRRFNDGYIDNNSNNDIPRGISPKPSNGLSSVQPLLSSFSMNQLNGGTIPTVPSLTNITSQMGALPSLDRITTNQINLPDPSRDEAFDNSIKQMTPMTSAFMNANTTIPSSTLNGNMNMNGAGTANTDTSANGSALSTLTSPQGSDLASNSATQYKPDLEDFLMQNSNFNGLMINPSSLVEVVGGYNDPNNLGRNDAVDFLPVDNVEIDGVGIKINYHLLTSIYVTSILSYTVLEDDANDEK

Row | Sequence | PBM E-score
1 | AACTCCCT | -0.0179
2 | GGGAATAC | 0.181
3 | CTGGCTTC | -0.194
4 | ACGGACCG | 0.328
5 | ATTGCCGC | 0.0752
6 | AGAGGAGA | -0.242
7 | GCCTGCAC | -0.137
8 | ATATCGTC | 0.0615
9 | AATCGCGC | 0.135
10 | AGCTCCAA | -0.276
11 | AGTCCAAG | -0.404
12 | AGCCCTAC | -0.129
13 | CCGGCCCA | 0.231
14 | GACCACTC | 0.0772
15 | GCCGAGCA | 0.236
16 | CGGGGGTA | 0.425
17 | TACGGACA | 0.291
18 | CGGCGCTC | 0.23
19 | ACAGATCA | -0.0146
20 | ACTCCGCG | 0.371
21 | CATCTTTC | -0.224
22 | AACACCCT | -0.0622
23 | GACCGGAC | 0.41
24 | GCGGAGTA | 0.25
25 | ACCGTCCC | 0.141

Row | Sequence | PBM E-score
26 | ATCCCCCG | 0.366
27 | AGATGAAC | -0.115
28 | CGGGCCCA | 0.26
29 | GGAGATAC | 0.438
30 | TGGCAGAA | -0.0128
31 | AGACCGGC | 0.235
32 | CTTCGAGA | -0.234
33 | ACATGTAG | -0.081
34 | ACCGATAA | 0.443
35 | AACGGAGT | 0.373
36 | GGAGTTAA | 0.429
37 | CATCCGCC | 0.244
38 | ATCGAATG | -0.076
39 | GCCGGGAC | 0.185
40 | AGCTTTTG | -0.167
41 | AACTGCTT | -0.134
42 | GTTATCGA | 0.165
43 | ACATCTCC | 0.283
44 | CTACTACC | 0.068
45 | AAGTCCGT | 0.417
46 | GTCCGGAC | 0.454
47 | CGACGGAG | 0.287
48 | ACCTAGGC | -0.18
49 | AAAGAGCC | -0.12
50 | ACTCCCGA | 0.2

Row | Sequence | PBM E-score
51 | CTCCGACA | 0.291
52 | ACCCGCTA | 0.209
53 | CCCCTCCC | -0.00587
54 | TGGTTTAA | -0.161
55 | GGGAGAAA | 0.0441
56 | GCTTTCCA | -0.11
57 | AAAGCCGA | 0.426
58 | ATAAGCCG | 0.3
59 | CGTTCCAG | -0.157
60 | CGGCCAAG | 0.195
61 | CACCGAAG | 0.245
62 | CTCCGTTA | 0.367
63 | CCCGTTAA | 0.297
64 | CCCGAGGA | 0.192
65 | GGAGATAA | 0.455
66 | CTAACGGC | 0.184
67 | AATCCTAC | -0.124
68 | GAGTCCGC | 0.249
69 | CGAGAAAC | 0.187
70 | ACTCCGCA | 0.156
71 | GCTCTAAC | 0.0397
72 | ACACCGGC | 0.341
73 | CCGAAAAA | 0.398
74 | ACACCGGA | 0.395
75 | ATTCTCCA | -0.157

Row | Sequence | PBM E-score
76 | GAAAGAGC | -0.138
77 | GGGGACCC | -0.043
78 | AACGCCGC | 0.355
79 | CCCTACTC | -0.0316
80 | AATAGCAT | -0.0964
81 | AACGGTAA | 0.186
82 | TGGGATAA | -0.0448
83 | CAATCTGA | -0.151
84 | TCCTGCCA | -0.12
85 | CCGCCCGA | 0.37
86 | AGCCCGGC | 0.272
87 | TGCAGACA | -0.233
88 | AAAACTAG | -0.116
89 | GCCCCATA | -0.00491
90 | ACTCAGGA | -0.123
91 | ACTCGGCG | 0.259
92 | ATTTCACA | -0.131
93 | AGTTCGGA | 0.366
94 | CCGGATAG | 0.316
95 | GCAGTAGA | -0.3
96 | ACCGGAGG | 0.399
97 | CGGACGTA | 0.443
98 | TACCTCCA | -0.176
99 | GTTGGTTA | -0.0552
100 | ATATCGCG | 0.314

Row | Sequence | PBM E-score
101 | AGAGCTGC | -0.128
102 | TAGCCGGA | 0.407
103 | AACGGTCG | 0.23
104 | ATATCGTG | -0.0299
105 | ATCACCGG | 0.382
106 | TGTCCAAA | -0.133
107 | ATTCGGAA | 0.311
108 | CCCGGAAA | 0.411
109 | CCGGACCA | 0.372
110 | ACGGACGA | 0.359
111 | CAGATATC | 0.199
112 | CGCCCGGC | 0.335
113 | AGACACGC | -0.0363
114 | TCTGTGAA | -0.101
115 | CCCGGGTC | 0.386
116 | ACAGTACA | -0.00621
117 | TACCGACA | 0.209
118 | AACCTATC | -0.00501
119 | CGCGAGCG | 0.104
120 | CGGATCCA | 0.318
121 | CGGCATTA | 0.459
122 | CTTAGGAC | -0.283
123 | TACCCCTA | -0.146
124 | AGGCGGAA | 0.0183
125 | AATCATTC | -0.0493

Row | Sequence | PBM E-score
126 | ATTCCCCG | 0.286
127 | AGATCGGC | 0.267
128 | CTTGTCTC | -0.073
129 | ATCTAAGC | -0.0574
130 | AGGACTTC | -0.152
131 | AACCGAGG | 0.148
132 | ATATCCGC | 0.387
133 | GACCGAGA | 0.382
134 | ATCCGATA | 0.453
135 | GGGAAATA | 0.13
136 | AACCCCCG | 0.262
137 | AGGCATTA | -0.08
138 | GGAAGACC | 0.0832
139 | TAATCGGA | 0.317
140 | AACCGGTA | 0.331
141 | CTACGCCC | 0.0263
142 | CGGACATA | 0.489
143 | AGATCCGA | 0.359
144 | ATGAGTCC | 0.0718
145 | GTCCCGGA | 0.343
146 | AAAGGCAT | -0.125
147 | ACCCGGGC | 0.368
148 | CGGATCCC | 0.28
149 | GCTTGGGA | -0.149
150 | AATGTCCT | -0.144

Row | Sequence | PBM E-score
151 | CAAATCCG | 0.344
152 | AACCAACG | -0.104
153 | AGCCCGGA | 0.39
154 | CCGGCCCG | 0.434
155 | AGTTTGAG | -0.0293
156 | CGCCGTTA | 0.291
157 | CACGGAAA | 0.295
158 | GTTCGGTA | 0.249
159 | GGCAAATA | 0.2
160 | CGGGAGAC | 0.216
161 | AGGAGATC | -0.098
162 | ATCGGTAA | 0.31
163 | AAAACCCT | -0.0696
164 | CGGTGCTC | 0.161
165 | GCGGCTCA | 0.073
166 | CTTCCCGA | 0.143
167 | AGCCGGCT | 0.25
168 | AAACCAAG | -0.0855
169 | CGCCGAAG | 0.359
170 | ATTTCGGC | 0.326
171 | CTCCGCTA | 0.336
172 | CGTCCGCC | 0.281
